aSyn rescue: inhibitors of alpha-synuclein toxicity in yeast. Yeast expressing alpha-synuclein, growth rescue, BacTiter-Glo, 24 h. Potency, µM (top dose mostly 46.1 µM), hits mostly activators. hit rate 0.14% among 370,000; further: nearly all actives have a fitted effect of over 65% in size
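Readout is rescue of growth in alpha-synuclein-expressing yeast, so inhibitors of toxicity appear as activators. Growth after 24 hr at 30 deg C in galactose medium is quantified by luminescence.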
Abeta yeast res: restores growth of yeast expressing A-beta42 peptide; Potency, µM (series often up to 46.1 µM), actives largely listed as activators; hit rate 0.063% among 410,000; yeast expressing A-beta42, growth rescue, OD600, 48 h; response scale: 0% DMSO, 100% iron-clioquinol control; AID 1347071; further: nearly all actives have a fitted effect of over 55% in size
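Yeast growth medium received pinned compounds, then yeast cells expressing toxic A-beta were added; plates incubated at 30 C for 48 hr. Growth read as absorbance at 600 nm, normalized to DMSO and equimolar FeCl3 plus clioquinol controls.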
TDP43 rescue: inhibitors of TDP-43 toxicity in yeast; Potency, µM (titrated, usually from 46.1 µM), usual class: activators; hit rate 1.8% among 410,000; TDP-43 expressing yeast growth rescue, BacTiter-Glo, 24 h; further: nearly all actives have a fitted effect of over 50% in size
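Yeast cells expressing TDP-43 under galactose induction are exposed to compounds for 24 hr at 30 deg C. BacTiter-Glo luminescence measures growth, so protective compounds score as activators.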
FUS yeast rescue: suppressors of FUS proteinopathy in yeast; S. cerevisiae FUS-expressing, growth rescue, OD600, 24 h; Potency, µM (highest dose often 76.6 µM), usual class: activators; hit rate 0.24% among 390,000; AID 1347120; further: nearly all actives have a fitted effect of over 55% in size
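Restored growth of FUS-toxic S. cerevisiae, read as 600 nm absorbance after 24 h at 30C in galactose medium (starting OD 0.005). Controls CP55940 and DMSO.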
Mito fusion act: blocks mitochondrial division or promotes mitochondrial fusion; hit rate 0.23% among 320,000; Potency, µM (series often up to 46.1 µM), actives largely listed as activators; S. cerevisiae fusion-defective mutant growth rescue, CellTiterGlo 48 h; further: nearly all actives have a fitted effect of over 45% in size
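Compounds are tested for their ability to restore growth of mitochondrial fusion-defective yeast strains at non-permissive 37C in YPEG medium over 48 hours. Viability is quantified by luciferase luminescence.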
Numbers stand for hits; [ ] = dose if it differs, or a comment. Sampled rows, rich in hits. Any-hit rate of the full collection: about 2.2%. The call rests on the fitted dose curve; in most records, active means well fitted curve in the direction sought with a large enough effect; inconclusive means small, poorly fitted or top-dose-only effect, or another doubt; inactive means no such curve, though single readings can be large; an effect the other way counts as inactive or inconclusive.

What do the screens show for `CC1(OC(=O)c2ccco2)C(=O)C=C2C=C(C3CC3)OC=C2C1=O` (stereo unspecified)?
aSyn rescue: inactive; Abeta yeast res: inactive; TDP43 rescue: 11µM; FUS yeast rescue: inactive

What do the screens show for `CC1(C)CN(c2ccc(Br)cc2)C(=O)[C@H]1CC(=O)Nc1ccccc1`?
aSyn rescue: inactive; Abeta yeast res: inactive; TDP43 rescue: 17.8µM; FUS yeast rescue: inactive

Results for COc1cccc(Cn2ncc3c4sc(B(O)O)cc4n(C)c3c2=O)c1 ?
Mito fusion act: inactive

What do the screens show for `O=[N+]([O-])c1ccc2[nH]nc(-c3ccccc3)c2c1`?
aSyn rescue: inactive; Abeta yeast res: inactive; TDP43 rescue: 5.62µM; Mito fusion act: inactive

What do the screens show for `COCCn1c(=NC(=O)CSC(C)=O)sc2cc(F)ccc21`?
aSyn rescue: inactive; Abeta yeast res: inconclusive; TDP43 rescue: inactive; FUS yeast rescue: inactive; Mito fusion act: inactive

Results for CCc1c(-c2ccccc2)nc2ccccc2c1C(=O)NCCc1ccccc1 ?
Abeta yeast res: inactive; TDP43 rescue: inactive; FUS yeast rescue: inactive

What do the screens show for `N#CC1=C(N)N(c2ccccc2Sc2ccccc2)C(=O)C1`?
aSyn rescue: inactive; Abeta yeast res: inactive; TDP43 rescue: inactive; FUS yeast rescue: 28µM; Mito fusion act: inactive

Results for Cc1ccccc1NC(=S)c1nc2ccccc2[nH]1 ?
aSyn rescue: inactive; Abeta yeast res: inconclusive; TDP43 rescue: 18µM; FUS yeast rescue: inactive; Mito fusion act: inactive

How did COc1cccc(Cn2c(SCC(=O)N(C)c3ccccc3)nc3ccccc32)c1 do in these assays?
Abeta yeast res: inactive; TDP43 rescue: 18µM; FUS yeast rescue: inconclusive

What do the screens show for `O=C(COc1ccc(Br)cc1)N(Cc1nnc(-c2ccccc2Cl)o1)C1CC1`?
aSyn rescue: inconclusive; Abeta yeast res: inactive; TDP43 rescue: 20µM; FUS yeast rescue: inconclusive

How did Cc1ccc(C(=O)Nc2cccc(NC(=O)c3ccc(C)o3)n2)o1 do in these assays?
aSyn rescue: inactive; Abeta yeast res: inactive; TDP43 rescue: 7.94µM; FUS yeast rescue: inactive; Mito fusion act: inactive

Results for COc1cccc(NC(=O)C2CCCN(S(=O)(=O)c3ccc4[nH]c(=O)ccc4c3)C2)c1 (stereo unspecified) ?
Abeta yeast res: inactive; TDP43 rescue: inactive[9.22 µM]; FUS yeast rescue: inactive

What do the screens show for `CCSC(=O)N1c2ccc(OC)cc2C=CC1C#N` (stereo unspecified)?
aSyn rescue: inactive; Abeta yeast res: inactive; TDP43 rescue: 22µM

Results for c1ccc(-c2csc(-n3cnnn3)n2)cc1 ?
aSyn rescue: inactive; Abeta yeast res: inactive; TDP43 rescue: 11µM; FUS yeast rescue: inactive; Mito fusion act: inactive

How did Cc1ccccc1NC(=O)CCS(=O)(=O)c1ccccc1 do in these assays?
FUS yeast rescue: inactive

How did COc1ccc(S(=O)(=O)Nc2c(C(=O)O)[nH]c3ccccc23)cc1 do in these assays?
aSyn rescue: inactive; Abeta yeast res: inactive; TDP43 rescue: inactive; FUS yeast rescue: inactive; Mito fusion act: inactive

What do the screens show for `COc1ccc(Nc2nc(N)nc(CSC(=S)N3CCCCC3)n2)cc1`?
aSyn rescue: inactive; Abeta yeast res: inactive; TDP43 rescue: inactive; FUS yeast rescue: inactive; Mito fusion act: inactive

Results for O=S(=O)(Nc1ccccc1)c1ccc(-c2cnc(C3CC3)o2)cc1 ?
aSyn rescue: inactive; Abeta yeast res: inactive; TDP43 rescue: 35µM; FUS yeast rescue: inactive; Mito fusion act: inactive

Results for Cn1c(=O)c2sccc2n2c(CCCC(=O)Nc3ccc(Oc4ccccc4)cc3)nnc12 ?
Abeta yeast res: inactive; TDP43 rescue: inactive; FUS yeast rescue: inconclusive

What do the screens show for `CCc1ccccc1NC(=O)Cn1c(=O)n(CC(=O)NCCc2ccccc2)c(=O)c2ccccc21`?
Abeta yeast res: inactive; TDP43 rescue: inactive; FUS yeast rescue: inactive

What do the screens show for `COc1ccc(CNc2ccc(C)cc2)cc1Br`?
aSyn rescue: inactive; Abeta yeast res: inactive; TDP43 rescue: 18µM; FUS yeast rescue: inactive; Mito fusion act: inactive

How did Cc1cc(C(F)(F)F)n2nc(-c3cnn(C)c3C(F)(F)F)c(Br)c2n1 do in these assays?
aSyn rescue: inactive; Abeta yeast res: inactive; TDP43 rescue: 13µM; FUS yeast rescue: inactive; Mito fusion act: inactive

Results for CCN(C(=O)c1ccc2c(c1)N(Cc1cccc(Cl)c1)C(=O)c1ccccc1S2=O)c1ccccc1 (stereo unspecified) ?
Abeta yeast res: inactive; TDP43 rescue: inactive; FUS yeast rescue: 32µM

Results for COc1ccc(C2NC(=S)N(c3ccccc3)C(C)=C2C(=O)Nc2ccccc2)cc1 (stereo unspecified) ?
aSyn rescue: inactive; Abeta yeast res: inactive; TDP43 rescue: inactive; FUS yeast rescue: inactive; Mito fusion act: inactive

How did CCCOC(=O)c1c(N)sc(C(=O)OCC)c1C do in these assays?
aSyn rescue: inactive; Abeta yeast res: inactive; TDP43 rescue: 7.9µM; FUS yeast rescue: inactive; Mito fusion act: inactive

Results for CC(C)c1cnc2c(c1SCC(=O)Nc1cccc(F)c1)c(=O)n(C)c(=O)n2C ?
Abeta yeast res: inactive; TDP43 rescue: 35µM; FUS yeast rescue: inactive

How did NC(=O)c1c(N)[nH]c(C(=O)c2ccccc2)c1-c1cccc2ccccc12 do in these assays?
FUS yeast rescue: inactive

How did O=C(OCC(=O)c1cccc2ccccc12)c1ccc(CO)cc1 do in these assays?
aSyn rescue: inactive; Abeta yeast res: inactive; TDP43 rescue: 14µM; FUS yeast rescue: inactive; Mito fusion act: inactive

What do the screens show for `CCN(CC(=O)Nc1ccc(NC(C)=O)cc1)C(=O)c1ccc(COc2ccc(C(C)(C)C)cc2)cc1`?
aSyn rescue: inactive; Abeta yeast res: inactive; TDP43 rescue: inactive; FUS yeast rescue: inactive

What do the screens show for `Cc1ccc(NC(=O)c2nnn(CC(=O)Nc3ccc4c(c3)OCO4)c2N)cc1C`?
aSyn rescue: inactive; Abeta yeast res: inactive; TDP43 rescue: inactive; FUS yeast rescue: inactive; Mito fusion act: inactive

What do the screens show for `COC(=O)Nc1cccn(Cc2c(Cl)cccc2Cl)c1=O`?
aSyn rescue: inactive; Abeta yeast res: inconclusive; TDP43 rescue: inactive; FUS yeast rescue: inactive; Mito fusion act: inactive

What do the screens show for `Cc1nc2c(OCc3ccc(C(F)(F)F)cc3)cccn2c1N(C)C(=O)CCC1CCCC1`?
aSyn rescue: inactive; Abeta yeast res: inactive; TDP43 rescue: inactive; FUS yeast rescue: 22µM

How did COC(C/C=C/C(=O)COCc1ccccc1)OC do in these assays?
aSyn rescue: inactive; Abeta yeast res: inactive; TDP43 rescue: 12.6µM; FUS yeast rescue: inactive; Mito fusion act: inactive

Results for CCN(CC)c1ccc(NC(=O)C2CCCN(S(=O)(=O)c3ccc4c(c3)oc(=O)n4C)C2)c(C)c1 (stereo unspecified) ?
Abeta yeast res: inactive; TDP43 rescue: inactive; FUS yeast rescue: inactive

Screening results as filed in PubChem.
